Structures are written as SMILES. Values without a mark were called inactive. Calls of active or inactive are those of the source.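 How the source made its calls: active means fitted AC50 no higher than ten times the top tested dose (cut at about 90 µM in these data); inconclusive means flat curve with 30 to 70% signal loss, or bad fit; inactive means AC50 beyond ten times the top dose.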

A short description of this experiment: TruHit bead signal quenchers or artefacts – biochemical, TruHit kit, artefact control, dose response (AID 1259339). The settings on record: TruHit alphaLISA kit signal interference counterscreen; series mostly up to 80 µM; activity change, negative = signal loss: at the top concentration.
For the compound `Nc1ccc(-c2cccc(CN3CCCC3)c2)cc1`, the “activity change, negative = signal loss” value is -10.3%.
In the case of `O=C(Nc1nc(-c2ccccn2)cs1)c1cccc(-n2cnnn2)c1`, the “activity change, negative = signal loss” value is -1.96%.
As to `O=C(COC(=O)c1cc(-c2ccco2)nc2ccccc12)NCc1ccccc1`, the AC50 is 35.1 µM (active).
Same read-out and setting: next, `O=C(COC(=O)c1ccc(S(=O)(=O)NCc2ccco2)cc1)Nc1ccc(Cl)cn1`: above 160 µM.
For `CCc1nc(OCc2ccco2)c2sc3nc4c(cc3c2n1)COC(C)(C)C4`, the “activity change, negative = signal loss” value is -54%.
The same measure, in the same setting: in the case of `CCCc1cc(C(=O)N2CC[C@H]3CNC[C@H]32)n(C)n1` it was 11.4%; in that of `O=C(O)COc1ccc(-n2cccc2)cc1`, -5.07%.
With `O=C(COC(=O)c1cc(-c2cccs2)nc2ccccc12)NCc1ccco1`, the AC50 was 40.2 µM (active).
Turning to `N#CNc1nc(O)cc(=O)[nH]1`, the “activity change, negative = signal loss” value is 18.1%.
Take `COC[C@]1(O)CCN(C(=O)CCN(C)S(C)(=O)=O)CC1(C)C`: the “activity change, negative = signal loss” value is 13%.
`O=C1CS/C(=N\N=C\c2ccco2)N1c1ccccc1`: the AC50 was 30.8 µM (active).
Still for that read-out and setting: next, `O=c1/c(=C/c2ccco2)sc2nc3ccccc3n12`: above 160 µM.
As to `O=C(CN1CCOC1=O)N1CCC2(CCC(=O)N(CCCn3ccnc3)C2)CC1`, the “activity change, negative = signal loss” value is -4.31%.
In the case of `O=C(Nc1ccc2oc(-c3ccncc3)nc2c1)c1ccc2c(c1)OCCO2`, the “activity change, negative = signal loss” value was 2.45%.
In the case of `O=S(=O)(c1ccccc1)N1CC2CN(Cc3ccc(O)cc3)C2C1` (stereo unspecified), the “activity change, negative = signal loss” value is -10.5%.
For `CC(C)C(CC(=O)NCc1ccco1)c1ccco1` (stereo unspecified), the AC50 is 66.5 µM (active).
Consider `CC(=O)c1ccc(NC(=O)c2noc3c2CCC3)cc1`, for which the “activity change, negative = signal loss” value was 10.7%.
In the case of `O=C(O)Cc1c[nH]c2cccc(O)c12`, the AC50 was 11.3 µM (active).
On to `NC(=O)c1ccc(CN2C(=O)C3(CCNCC3)Nc3ccccc32)cc1`, for which the “activity change, negative = signal loss” value was 9.05%.
With `N#Cc1c(N)oc(-c2ccco2)c1-c1ccco1`, the AC50 was 29.9 µM (active).
For the compound `CCn1ccnc1C1CCN(C(=O)CCn2c(C)nc3ccccc32)CC1`, the “activity change, negative = signal loss” value is 12.8%.
Turning to `CCN1CCN(C(=O)c2cc(-c3ccco3)nc3ccccc23)CC1`, the AC50 was above 160 µM.
As to `O=C(Nc1ccc2oc(-c3ccncc3)nc2c1)c1ccc2c(c1)OCO2`, the “activity change, negative = signal loss” value is -13%.
Take `CCCN1CCCn2nc(CNC(=O)[C@@H](N)Cc3ccc(O)cc3)cc2C1`: the “activity change, negative = signal loss” value is -11.3%.
In the case of `O=C(O)C1Oc2cc3ccccc3cc2O1`, the AC50 is 30.2 µM (active).
The same measure, in the same setting: next, `C(=C\c1ccco1)/c1nc2ccccc2[nH]1`: 22.5 µM (active); `O=C(Cc1ccc(S(=O)(=O)N2CCOCC2)s1)Nc1nc2c(s1)CCCC2`: 29.2 µM (active).
Turning to `O=C(COC(=O)c1ccc(F)cc1F)Nc1ncccn1`, the “activity change, negative = signal loss” value was 139%.
For the compound `CC1(C)Cc2ccccc2-c2nc(-c3ccccc3)oc(=O)c21`, the AC50 is 33.4 µM (active).
Take `O=C(Nc1nnc(-c2ccco2)s1)c1ccccc1`: the “activity change, negative = signal loss” value was 12.7%.
As for `NC(=O)C1(N2CCCCC2)CCN(c2ccc(NC(=O)c3cccc(Cl)c3)cc2C(=O)O)CC1`, the “activity change, negative = signal loss” value was 16%.
On to `O=C(O)CCc1ccc(-c2cccs2)n1NC(=O)c1ccco1`, for which the AC50 was above 160 µM.
In the case of `Cc1ccc(Nc2nc(C(=O)Nc3ccc(Cl)cc3)nc3ccccc23)cc1`, the “activity change, negative = signal loss” value is -9.32%.
For the compound `OCc1ccc(O)c2ncccc12`, the AC50 is above 160 µM.
As for `CC1CCN(c2nc(-c3ccco3)c3c(c2C#N)CC(C)(C)OC3)CC1`, the AC50 is 33.5 µM (active).
Regarding `O=S(=O)(Nc1nc2ccc(S(=O)(=O)N3CCCCC3)cc2s1)c1ccccc1`, the AC50 is 76.8 µM (active).
